Assay outcomes from PubChem.
RXFP1 antag: qHTS Assay for Antagonists of the Relaxin Receptor RXFP1; activity change, negative = inhibition, % at 57.5 µM; HEK293-RXFP1, relaxin-stimulated cAMP HTRF, 30 min; hits give low values; Relaxin receptor 1 (Homo sapiens), Q9HBX9; AID 1259400, 2018; actives 0.59% (n = 350,000);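 active means activity change of -60% or lower, but not beyond a set lower limit; inconclusive means change between -60% and -40%, or beyond the set limit; inactive means change above -40%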; further: on the % scale 0 is the no-effect control and ±100 the full control effect
S-ASM inh: Inhibitors of Secretory Acid Sphingomyelinase (S-ASM): qHTS | placental ASM, HMU-PC fluorogenic substrate, 60 min | Potency, µM (highest dose often 57.5 µM), for inactives: at the top dose activity change, negative = inhibition, actives largely listed as inhibitors | actives 0.006% (n = 340,000) | AID 504937, 2011; further: potency means the concentration at half of the fitted maximal effect
Target sequence (P17405 47-631 limits assumed): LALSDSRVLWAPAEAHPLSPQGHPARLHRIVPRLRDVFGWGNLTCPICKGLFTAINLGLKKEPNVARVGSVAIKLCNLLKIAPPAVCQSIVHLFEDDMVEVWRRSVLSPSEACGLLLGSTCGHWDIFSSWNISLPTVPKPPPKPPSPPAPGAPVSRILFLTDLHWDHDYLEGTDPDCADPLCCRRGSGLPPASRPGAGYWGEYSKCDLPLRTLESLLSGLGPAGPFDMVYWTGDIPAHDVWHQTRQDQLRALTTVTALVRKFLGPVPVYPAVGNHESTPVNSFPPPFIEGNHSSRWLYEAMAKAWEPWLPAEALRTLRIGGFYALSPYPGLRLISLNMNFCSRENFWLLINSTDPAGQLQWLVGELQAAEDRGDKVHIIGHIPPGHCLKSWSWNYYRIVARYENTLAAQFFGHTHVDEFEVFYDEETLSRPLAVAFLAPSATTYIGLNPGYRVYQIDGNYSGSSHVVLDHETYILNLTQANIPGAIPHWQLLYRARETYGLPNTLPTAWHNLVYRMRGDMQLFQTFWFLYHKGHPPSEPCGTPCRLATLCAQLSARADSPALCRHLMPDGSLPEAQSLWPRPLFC
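Steps: dispense placental human ASM, pin compound, wait 10 min at room temperature, add HMU-PC0 substrate at 9 uM final, incubate 60 min at 37 °C, add stop solution raising pH to 10, read fluorescence.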
gsp antag: qHTS for Antagonists of gsp, the Etiologic Mutation Responsible for Fibrous Dysplasia/McCune-Albright Syndrome: qHTS. gsp-mutant cells, cAMP HTRF, 30 min. actives 0.4% (n = 340,000). Potency, µM (titrated, usually from 76.9 µM), inactives show top-dose activity change, negative = inhibition, hits mostly inhibitors; calls by dose curve; cell line not stated here;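 further: intracellular cAMP measured with PDE inhibitor Ro 20-1724 present during compound exposure; potency means the concentration at half of the fitted maximal effect; on the % scale 0 is the no-effect control and ±100 the full control effect; nearly all actives have a fitted effect of over 65% in size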
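Cells in G418 medium, seeded 16-24 h, 37C; buffer exchange to DPBS + 1 mM CaCl2, 0.5 mM MgCl2, 0.05% BSA; cpds in DMSO + […] (300 uM stock), 30 min 37C; HTRF cAMP detection.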
RXFP1 agonist: qHTS Assay for Agonists of the Relaxin Receptor RXFP1; Potency, µM (titrated, usually from 57.5 µM), for inactives: at the highest dose activation, hits mostly activators; HEK293T-RXFP1 cAMP TR-FRET, 30 min; response scale: percent of porcine relaxin response, buffer zero; Relaxin receptor 1 (Homo sapiens), Q9HBX9; actives 0.3% (n = 370,000); AID 2676, 2010; further: potency means the concentration at half of the fitted maximal effect; on the % scale 0 is the no-effect control and ±100 the full control effect; nearly all actives have a fitted effect of over 60% in size
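HEK293T cells stably expressing RXFP1 were pretreated with the PDE4 inhibitor Ro 20174, exposed to compounds for 30 min at 37C, lysed, and cAMP was read by TR-FRET. Data normalized to buffer (basal) and 29 nM porcine relaxin (100%).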
gsp ag: qHTS for Agonist of gsp, the Etiologic Mutation Responsible for Fibrous Dysplasia/McCune-Albright Syndrome: qHTS. gsp mutant cells, cAMP HTRF, 30 min. Potency, µM (series often up to 76.9 µM), for the others: top-dose activation (cAMP increase), usual class: activators. actives 0.13% (n = 340,000). AID 624287, 2012; active means well fitted activation curve with a large enough effect; inconclusive means small, poorly fitted or top-dose-only effect, or another doubt; inactive means no such curve, though single readings can be large or run the other way; cell line not stated here;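 further: phosphodiesterase inhibitor Ro 20-1724 added with compounds to block cAMP breakdown; potency means the concentration at half of the fitted maximal effect; nearly all actives have a fitted effect of over 60% in size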
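Cells in DMEM/10% FBS with G418 were pretreated with compounds in DMSO plus […] (300 uM stock) for 30 min at 37C. cAMP was measured by HTRF (cAMP-d2 plus anti-cAMP antibody-K) after 30 min at room temperature.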
Integrin act MD: qHTS for Activators of Integrin-Mediated Alleviation for Muscular Dystrophy | alpha7betagal myoblasts, beta-gal FDG fluorescence, 48 h | Potency, µM (series often up to 38.3 µM), inactives show at the top dose activation, most hits filed as activators | actives 0.064% (n = 350,000) | AID 624291, 2012;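 further: potency means the concentration at half of the fitted maximal effect; 100% = response of the positive control SU9516; nearly all actives have a fitted effect of over 60% in size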
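Alpha7betagal+/- myoblasts (passage 13) were plated 16-24 hr, then exposed to compounds (1:260 dilution of DMSO stock) for 48 hours at 37C. After MPER lysis, β-galactosidase reporter activity was read as FDG fluorescence (ex 480/em 540) after 30 minutes.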
Active calls of the source: *; [ ] = another dose, or the depositor's remark. Compounds with a hit are over-represented: about 1.1% of the library has one in this group of screens. Unless noted, the call rests on the fitted dose curve; in most records, active means well fitted curve in the direction sought with a large enough effect; inconclusive means small, poorly fitted or top-dose-only effect, or another doubt; inactive means no such curve, though single readings can be large; an effect the other way counts as inactive or inconclusive.

O=[N+]([O-])c1cc2c(c(CSc3ncccn3)c1)OCOC2 was read as RXFP1 antag 11.1, S-ASM inh 0.0%, gsp antag 12.4%, RXFP1 agonist 14.1µM*, gsp ag 54.4%[15.4 µM] and Integrin act MD -10.3%.
Screening Cc1cn2c(=O)c(S(=O)(=O)NCCc3ccccc3)c(C)nc2s1 returned RXFP1 antag -13.0 and RXFP1 agonist 0.7%.
`CCC1CN(C(=O)N2CCC(C(=O)NCCc3ccccc3Cl)CC2)c2cc(C)ccc2O1` (centres undefined) gave RXFP1 antag -87.5* and RXFP1 agonist 3.0%.
Cc1sc(-n2c(C)cc(/C=C3\SC(=S)NC3=O)c2C)c(C#N)c1C was read as RXFP1 antag -105.5*, S-ASM inh -14.3%, gsp antag -39.1%, RXFP1 agonist 1.1%, gsp ag 9.6% and Integrin act MD 39.2%.
For O=C1C(Br)=Cc2cccc3cccc1c23 the results were RXFP1 antag -68.8*, S-ASM inh -3.0%, gsp antag inconclusive, RXFP1 agonist -5.0%, gsp ag 1.3%[15.4 µM] and Integrin act MD 20.6%.
Screening Cn1cc(/C=C2\SC(=O)N(c3ccccc3)C2=O)c2ccccc21 returned RXFP1 antag 8.9, S-ASM inh -1.9%, gsp antag 44.7µM*, RXFP1 agonist 2.1%, gsp ag -6.4%[15.4 µM] and Integrin act MD -1.9%.
CCOc1ccccc1NS(=O)(=O)c1ccc2oc(=O)c3ncn(C)c3c2c1 was read as RXFP1 antag -14.9 and RXFP1 agonist 7.4%.
COc1cc(NS(=O)(=O)c2ccc(NC(=O)c3ccccc3C(=O)O)cc2)nc(OC)n1 was read as RXFP1 antag 3.4 and RXFP1 agonist 0.1%.
Screening CCC(C)Sc1cc(-c2nc3ccccn3c2NC2CCCCC2)ccc1OC (centres undefined) returned S-ASM inh 390.0%, gsp antag -25.7%, RXFP1 agonist 17.8%, gsp ag inconclusive and Integrin act MD -50.0%.
Screening COc1ccccc1C(=O)N1c2ncnn2C2(CCCCC2)[C@@H]2CCCC[C@@H]21 returned RXFP1 antag 0.1 and RXFP1 agonist -0.9%.
`O=C(O)c1cccc(Cn2c(Cl)c(/C=N/NC(=O)c3ccccc3Cl)sc2=O)c1` gave S-ASM inh -1.9%, gsp antag -10.2%, RXFP1 agonist 0.0%, gsp ag -4.7% and Integrin act MD 18.6%.
Screening CC(=O)c1sc(NC(=O)C(C)C)nc1C returned RXFP1 antag 7.5, S-ASM inh 0.6%, gsp antag 27.2%, RXFP1 agonist 8.91µM*, gsp ag inconclusive and Integrin act MD -2.5%.
Screening CCOC(=O)c1cc(S(=O)(=O)N2CCN(c3ccc(C)cc3C)CC2)[nH]n1 returned RXFP1 agonist 0.2%.
COc1ccc(-n2c(Cc3cccn3C)nnc2SCC(=O)Nc2ccc3c(c2)OCCO3)cc1 was read as RXFP1 antag -17.7, S-ASM inh -1.6%, gsp antag -19.1%, RXFP1 agonist -1.3%, gsp ag -3.6% and Integrin act MD 3.5%.
CN1/C(=C\C(=O)COc2ccc3c(c2)OCO3)C(C)(C)c2ccccc21 was read as RXFP1 antag -19.3, S-ASM inh 61.9%, gsp antag 39.8µM*, RXFP1 agonist 0.2%, gsp ag -3.5% and Integrin act MD -56.5%.
CCCN(CCC)CCCNC(=O)c1cn(C)c2ccc(S(=O)(=O)N(C)C3CCCCC3)cc2c1=O was read as RXFP1 antag -12.8, S-ASM inh -2.1%, gsp antag 12.2%, RXFP1 agonist 1.7%, gsp ag -27.4% and Integrin act MD -4.3%.
`O=C(CC(c1ccccc1)c1ccccc1O)NCc1ccco1` (centres undefined) gave RXFP1 antag -1.1, S-ASM inh -2.0%, gsp antag -4.6%, RXFP1 agonist -2.3%, gsp ag -37.6% and Integrin act MD -3.9%.
`COC(=O)c1sc(NC(=O)c2cc(C)on2)nc1C` gave RXFP1 antag 10.4, S-ASM inh 20.8%, gsp antag -4.4%, RXFP1 agonist 2.0%, gsp ag 10.9% and Integrin act MD 18.5%.
For Cc1c(C(=O)N2CCOCC2)sc(NC(=O)c2ccc([N+](=O)[O-])cc2)c1C#N the results were RXFP1 antag 3.2, S-ASM inh -3.8%, gsp antag 35.5µM*, RXFP1 agonist -4.5%, gsp ag 19.4%[15.4 µM] and Integrin act MD -4.1%.
`COc1ccc(C)cc1NC(=O)c1cccc(-c2ccc(OC(C)=O)cc2)c1` gave RXFP1 antag -4.2, S-ASM inh -1.4%, gsp antag 25.1µM*, RXFP1 agonist 5.4%, gsp ag 6.3%[15.4 µM] and Integrin act MD -35.9%.
N#C/C(=C(/O)C(Cl)(Cl)Cl)c1nc2ccccc2[nH]1 was read as RXFP1 antag -16.8, S-ASM inh -1.9%, gsp antag 28.2µM*, RXFP1 agonist 2.5%, gsp ag -11.7% and Integrin act MD 29.7%.
Screening CC(C)Oc1ccc(CNC(=O)c2sc3ncccc3c2-n2cccc2)cc1 returned RXFP1 antag -39.5 and RXFP1 agonist 3.6%.
`CC(=O)C1=C(c2ccc(Cl)c(Cl)c2)N(C(C)=O)n2cnnc2S1` gave RXFP1 antag -83.3* and RXFP1 agonist 3.9%.
CCCCCCCC(=O)[O-].CCCCCCCC(=O)[O-].[Zn+2] was read as RXFP1 antag -19.3.
For O=C(COC(=O)c1n[nH]c2ccccc12)Nc1ccccc1F the results were RXFP1 antag -5.7, S-ASM inh -2.7%, gsp antag -4.3%, gsp ag 21.8%[15.4 µM] and Integrin act MD 1.8%.
Screening CCOC(=O)c1ccc(N2CCN(C(C)=O)CC2)c(NC(=O)c2cccnc2)c1 returned RXFP1 antag 0.4, S-ASM inh 4.2%, gsp antag 50.1µM*, RXFP1 agonist 7.3%, gsp ag 6.5% and Integrin act MD 17.3%.
